The text below walks through data of PubChem BioAssay (NCI).

The assay relates to MDA-MB-468 breast. As to the kind of experiment: NCI-60 one-dose screen, 48 h (100 = growth as untreated, 0 = no growth, -100 = all killed). The conditions noted are these: 10 µM unless noted.

“And” between values parts separate entries of the source, which are not always exact repeats. Equal entries are not always repeated. Compounds without any hit were thinned out: in the full panel of roughly 83,000, 20% have a hit.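 Interpretation: 100, growth as untreated; towards 0, rising growth inhibition; 0, no net growth; 0 to -100, cell death. Compounds scoring below 10 were considered active.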 Unmarked numbers belong to inactive results. The source made the active and inactive calls.

As to `O=C([C@H]1C[C@H]1c1ccc(S(F)(F)(F)(F)F)cc1)N1CCN(c2cc(Cl)ccc2C(F)(F)F)CC1`, the growth was 58.9%.

Take `O=[N+]([O-])c1ccc(N/N=C(/C(=N/Nc2ccc([N+](=O)[O-])cc2)c2ccccc2)c2ccccc2)cc1`: the growth was 80.6%.

`Cc1cccc(NC(=O)c2sc3nc4c(cc3c2N)CN(Cc2ccccc2)CC4)c1C`: the growth is 24.4%.

Regarding `CC(C)C(=O)OCCOc1ccc(C(C)(C)C)cc1`, the growth was 102%.

On to `O=C(N/N=C/c1ccc(O)cc1O)c1cccc(Nc2ccnc(C(F)(F)F)c2)c1`, for which the growth was 43.1%.

In the case of `Nc1nccc2c1ccn2-c1cccc(NC(=O)c2ccc(N3CCOCC3)c(C(F)(F)F)c2)c1`, the growth is -14.2% (active).

Consider `C(=C\c1ccncc1)/c1ccncc1`, for which the growth is 92.6%.

On to `COc1ccc(OC)c(NC(=O)c2cc3oc4ccccc4c3cc2O)c1`, for which the growth was 96.9%.

With `C[C@@H](Oc1cc(C(=O)Nc2ccc(C(=O)N3CCN(C)CC3)cc2)nnc1N)c1c(Cl)ccc(F)c1Cl`, the growth is 62.3%.

For `C=C1C(=O)O[C@@H]2[C@H]3[C@H](COC(C)=O)[C@@H](OC(C)=O)C[C@H]3C(=C)[C@@H](O)C[C@@H]12`, the growth is 77%.

Regarding `C#C[C@]1(O)CC[C@H]2[C@@H]3CC=C4c5sc(-c6ccc7c(c6)OCO7)nc5CC[C@]4(C)[C@H]3CC[C@@]21C`, the growth was 51.5%.

With `CC[C@H](Nc1nc(N)nc(N)c1Cl)c1nc2cccc(NCc3ccc(C(=O)NO)cc3)c2c(=O)n1-c1ccccc1`, the growth is -34.3% (active).

Regarding `CS(=O)(=O)Nc1cccc(C(=O)NCc2ccc(N3CCOCC3)cc2)c1`, the growth was 93%.

`O=C(/C=C/CN1CCOCC1)Nc1cc2c(Nc3ccc(F)c(Cl)c3F)ncnc2cc1OCCOC(F)F`: the growth was -17.6% (active).

Consider `CCN(CC)CCCCCCNc1cccc2cc(Br)cnc12`, for which the growth was 77%.

`CCC12CCC[N+]3([O-])CCC4(C(=Nc5ccccc54)C(O)(C(=O)OC)C1)C23` (stereo not drawn): the growth was 112%.

Turning to `CCOC(=O)/C=c1\sc2n(c1=O)C1C(NN=2)N(CC)C(=O)N1CC` (stereo not drawn), the growth was 48.4%.

Take `Cc1cc(O)c(C2=NN(c3ccc(S(N)(=O)=O)cc3)C(c3ccccc3Cl)C2)cc1Cl` (stereo not drawn): the growth was 28.9%.

As for `O=C1Nc2cc(-c3ccc(NC(=O)c4ccccc4)cc3)ccc2/C1=C/c1ccc[nH]1`, the growth is 2.14% (active).

For `CCN(CC)CCOc1ccc(C(=C(C)c2ccc(OC)cc2)c2ccc(OCCN(CC)CC)cc2)cc1`, the growth is -70.1% (active).

Turning to `Oc1ccc(Cc2ccc(O)c(C3CC(c4ccc(Cl)cc4)=NN3)c2)cc1C1CC(c2ccc(Cl)cc2)=NN1` (stereo not drawn), the growth is 23.3%.

Take `CN1C(=O)N(C)C2(c3ccccc3)OC(=S)NC12c1ccccc1` (stereo not drawn): the growth was 112%.

As for `Nc1cccc2cccc(O)c12`, the growth is 82.6%.

On to `CCOC(=O)c1ccccc1SC(C[N+](=O)[O-])c1ccccc1` (stereo not drawn), for which the growth is 63.7%.

Turning to `O=C(Cn1cc[n+](CC(=O)c2ccc(-c3ccccc3)cc2)c1)Nc1cccc2cccnc12`, the growth is 8.42% (active).

In the case of `CC(CCC(=O)O)(NC(=O)c1ccc([N+](=O)[O-])cc1)C(=O)O` (stereo not drawn), the growth was 112%.

Consider `O=C(N/N=C/c1ccccc1)N/N=C/c1ccccc1`, for which the growth was 108% and 96.4%.

For `CCOc1ccc(NC(=O)c2ccoc2COc2ccccc2)cc1`, the growth is 113%.

Take `Cc1nc2ccccc2n1CC1C(=O)NC(=O)NC1=O`: the growth was 107%.

`CNS(=O)(=O)c1cccc(-c2ccc3c4c(n(C)c(=O)c3c2)-c2ccccc2C4=O)c1`: the growth was 83.4%.

Take `O=C(NCCNc1cc(-c2cn(-c3ccccc3)nc2-c2cccc(O)c2)ccn1)Nc1cc(C(F)(F)F)cc(C(F)(F)F)c1`: the growth was 93.6%.

As for `Clc1ccc(Nc2nnc(CNc3ccccc3)c3ccccc23)cc1`, the growth is -16.4% (active).

Regarding `O=C(Nc1ccccc1)Nc1ccc(C(=O)/C=C/c2ccc(N3CCCC3)cc2)cc1`, the growth is 17.3%.

For `CC(C)COC(=O)NC(C)(C)C`, the growth was 96.5%.

For `C#CCNc1nc(NCCNC(=O)CCl)nc(N(C)CCCCc2ccccc2)n1`, the growth was 86%.

`COC(=O)c1ccc(Cn2ccc(=O)[nH]c2=O)cc1`: the growth is 104%.

As to `Cc1sc2ncn(CC(=O)Nc3ccc(S(N)(=O)=O)cc3)c(=O)c2c1C`, the growth was 104%.

Regarding `CCOC(=O)c1sc(NC(=O)c2cc(OC)c(OC)c(OC)c2)nc1C`, the growth is 92.2%.
